Data from PubChem BioAssay (NCATS).
Values joined by “and” are separate entries in the source; they are usually repeats but may differ in a detail not shown here. Equal values may be shown once. Results filed as inconclusive are left out. Active and inactive are the calls of the source. Calls follow the shape of the dose curve; as a rule, active = well fitted cell-killing curve with a large enough effect; inconclusive = small, poorly fitted or top-dose-only effect; inactive = flat fitted curve, though single readings scatter.

assay: Identifying Small Molecule Inhibitors of Pancreatic Cancer Stem Cells (A278, Adherent) (AID 1259361); settings: series mostly up to 46.1 µM;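 also: viability read after 48 h compound exposure; nearly all actives have a fitted effect of over 35% in size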
Text: Progenitor-like cancer cells, often referred to as cancer stem cells (CSC), are believed to be the drivers of therapeutic resistance and rapid recurrence. CSCs are postulated to reside in specific niches characterized by low oxygen tension, limited nutrient supply, and high redox load. Selectively targeting CSC, alone or in combination with cytotoxic agents, as a means to produce durable remissions is an appealing concept. Modeling these cells in in vitro setting is an important step in finding new therapies and/or targets. Multiple reports highlight that forcing cells in culture into 3-dimensionaly architectures (spheroids) re-establishes key progenitor-like transcriptional signatures. Pancreatic cancer is among the diseases with the most dismal outlook which is driven, largely, by recurance following front-line therapies. […] In hopes of deriving new insight into the targeting of these pancreatic CSCs we examined three established pancreatic cancer cell lines in cytotoxicity assays versus a collection of approved and investigational drugs. Importantly, we screened these lines as traditional monolayer (2D) and spheroid (3D) formats to gain an appreciation of agents with differential activity.
Multicellular tumor spheroids from Panc1, MiaPaCa-2, and the primary low-passage tissue culture line SB.06 were seeded in stem cell media (SCM) in nonadherent 6-well plates coated with hydrogel (Corning Life Sciences, Chelmsford, Mass) and pancreatic spheres generated for 14 days before screening. Cells were seeded into 1536-well solid-bottom white tissue culture treated Greiner Bio One Plates (789173-F) using a MultiDrop Combi (Thermofisher Scientific) dispenser and a small sterile cassette. One column was media alone to be used as a :"no cells" control. The plates were then covered with sterilized stainless steel gasketed lids from Kalypsys. After allowing cells to attach for 4 hours, 23 nL of test compound or control (negative control DMSO and positive control 9.2 uM Bortezomib-final) were added from a 1536-well polypropylene compound source plate to each well using a 1536 head pin tool from Kalypsys. Cells were then incubated for 48 hours at 37C, 95% relative humidity and 5% CO2. After 48 hours, plates were removed from the incubator and 3 uL of CellTiter-Glo (Promega) was added using an Aurora Flying Reagent Dispenser Bioraptor. Plates were incubated at room temperature for 10 minutes prior to reading the luminescence on the Viewlux (PerkinElmer). The relative luciferase units are used to calculate the percent activity using the activity of DMSO in the cells and no cells columns for normalization of no inhibition and full inhibition respectively.

Row | Structure (SMILES) | IC50 (viability decrease)
1 | O=C(C=Cc1cccnc1)NCCCCC1CCN(C(=O)c2ccccc2)CC1 | inactive
2 | Cc1nc2cnc3ccc(C#Cc4cccnc4)cc3c2n1-c1ccc(C(C)(C)C#N)cc1 | 0.187 µM (active)
3 | Cn1c2cc(S(C)=O)sc2c2cnn(Cc3cccc(N)c3)c(=O)c21 (stereo not given) | inactive
4 | COc1cc(=C2C=c3ccccc3=N2)[nH]c1=Cc1[nH]c(C)cc1C | 14.8 µM (active)
5 | CC(C)C[C@H](NC(=O)CNC(=O)c1cc(Cl)ccc1Cl)B(O)O | 0.0166 µM (active)
6 | COc1ccc(OC)c(-c2nnc3ccc(-c4ccc(OC)c(O[C@@H]5CCOC5)c4)nn23)c1 | 5.9 µM (active)
7 | c1cc(-c2cnn3cc(-c4ccc(OCCN5CCCCC5)cc4)cnc23)ccn1 | 26.4 µM (active)
8 | COc1ccc(C=Cc2cc(OC)c(OC)c(OC)c2)cc1O | 0.0017 µM (active)
9 | CN1CC[C@@H](c2c(O)cc(O)c3c(=O)cc(-c4ccccc4Cl)oc23)[C@@H](O)C1 | 0.0372 µM (active)
10 | Cc1ccc(C(=O)Nc2ccc(CN3CCN(C)CC3)c(C(F)(F)F)c2)cc1C#Cc1cnc2cccnn12 | 5.26 µM (active)
11 | Nc1nc(-c2nn(Cc3ccccc3F)c3ncccc23)nc(N)c1N1CCOCC1 | inactive
12 | COc1cc2ncnc(Nc3ccc(F)c(Cl)c3)c2cc1NC(=O)C=CCN1CCCCC1 | 16.6 µM (active)
13 | CC(C)(C)c1cc(NC(=O)Nc2ccc(-c3cn4c(n3)sc3cc(OCCN5CCOCC5)ccc34)cc2)no1 | 10.5 µM (active)
14 | Cc1[nH]c2ccccc2c1CCNCc1ccc(C=CC(=O)NO)cc1 | 0.118 µM (active)
15 | CN(C)CCCN=c1c2ccccc2n(C)c2[nH]c(=O)n(C)c(=O)c12 | 11.8 µM (active)
16 | NC(=O)Nc1cc(-c2cccc(F)c2)sc1C(=O)N[C@H]1CCCNC1 | 1.05 µM (active)
17 | O=C(NCCS(=O)(=O)c1ccc(C(F)(F)F)cn1)c1ccc(Cl)cc1 | inactive
18 | Nc1cc(C(F)(F)F)c(-c2cc(N3CCOCC3)nc(N3CCOCC3)n2)cn1 | 0.662 µM (active)
19 | Fc1cc(-c2cccc3ncc(-c4cnn(C5CCNCC5)c4)nc23)cc(F)c1CN1CCOCC1 | 20.9 µM (active)
20 | CC(=O)OCCN1C(=O)c2c(C)nc3ccc(S(=O)(=O)N4CCOCC4)cc3c2C1=O | inactive

Row | Structure (SMILES) | IC50 (viability decrease)
21 | C[C@@H](Oc1cc(-c2cnn(C3CCNCC3)c2)cnc1N)c1c(Cl)ccc(F)c1Cl | 4.18 µM (active)
22 | O=C(O)c1ccc2c(c1)nc(Nc1cccc(Cl)c1)c1ccncc12 | 16.6 µM (active)
23 | Cn1cc(-c2[nH]c3cc(NC(=O)[C@H](N)C4CCCCC4)cc4c3c2C=NNC4=O)cn1 | 2.64 µM (active)
24 | C=CC(=O)Nc1cc2c(Nc3ccc(F)c(Cl)c3)ncnc2cc1C#CC(C)(C)N1CCN(C)CC1 | 6.62 µM (active)
25 | O=C(O)c1ccc2cc(-c3ccc(O)c(C45CC6CC(CC(C6)C4)C5)c3)ccc2c1 | 0.935 µM (active)
26 | CC=C1NC(=O)[C@H]2CSSCCC=C[C@H](CC(=O)N[C@H](C(C)C)C(=O)N2)OC(=O)[C@H](C(C)C)NC1=O | 0.0053 µM (active)
27 | CC1(C)CCC(c2ccc(Cl)cc2)=C(CN2CCN(c3ccc(C(=O)NS(=O)(=O)c4ccc(N[C@H](CCN5CCOCC5)CSc5ccccc5)c(S(=O)(=O)C(F)(F)F)c4)cc3)CC2)C1 | 23.5 µM (active)
28 | O=C(NCCCNc1nc(Nc2cccc(NC(=O)N3CCCC3)c2)ncc1I)c1cccs1 | 6.62 µM (active) and 14.8 µM (active)
29 | CCC(=C(c1ccccc1)c1ccc(OCCN(C)C)cc1)c1ccccc1 | 23.5 µM (active)
30 | COC(=O)c1ccc2c(C(=Nc3ccc(N(C)C(=O)CN4CCN(C)CC4)cc3)c3ccccc3)c(O)[nH]c2c1 | 4.69 µM (active)
31 | CCCCN1CCC(CNC(=O)c2c3n(c4ccccc24)CCCO3)CC1 | inactive
32 | Cc1ccc(C(=O)Nc2cccc(C(F)(F)F)c2)cc1-c1ccc2nc(NCCN3CCOCC3)ncc2c1 | 2.64 µM (active)
33 | CC(C)(C)OC(=O)Nc1ccc(-c2cc(C(=O)NCCCCCCC(=O)NO)no2)cc1 | 2.35 µM (active)
34 | Nc1nc(Nc2ccc(S(N)(=O)=O)cc2)nn1C(=O)c1c(F)cccc1F | 2.64 µM (active)
35 | N#CCNC(=O)c1ccc(-c2ccnc(Nc3ccc(N4CCOCC4)cc3)n2)cc1 | 13.2 µM (active)
36 | CN1CCN(c2ccc3nc(-c4c(N)c5c(F)cccc5[nH]c4=O)[nH]c3c2)CC1 | 3.32 µM (active)
37 | CCCCc1nc2cc(C=CC(=O)NO)ccc2n1CCN(CC)CC | 1.18 µM (active)
38 | COCCn1c2c([n+](Cc3cnccn3)c1C)C(=O)c1ccccc1C2=O | 0.0066 µM (active)
39 | Cc1[nH]nc2ccc(-c3cncc(OC[C@@H](N)Cc4ccccc4)c3)cc12 | 0.935 µM (active)
40 | C1Cc2[nH]nc(-c3nn[nH]n3)c2C1 | inactive
